Source: PubChem BioAssay (Sanford-Burnham Center for Chemical Genomics)
Only some compounds are listed: those with a hit (about 1.5% of all), similar ones and a draw of the others.
GC-B act: human GC-B receptor activators, primary screen, HEK293 GC-B cells, cGMP TR-FRET, EC30 CNP | 0% at EC30 CNP, 100% saturating CNP | activation, % at 10 µM | actives 0.11% (n = 370,000);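 active means activation at 10 µM reaching about 35% in either raw or pattern-adjusted values, limit read from the data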
NPR1 activator: GC-A stimulated cGMP production enhancers – HEK293 GC-A cells, cGMP TR-FRET, EC30 ANP, primary screen; Atrial natriuretic peptide receptor 1 (Homo sapiens), P16066; 0% at EC30 ANP, 100% saturating ANP; activation, % at 10 µM; actives 0.14% (n = 370,000); AID 1671463, 2021; in the data active means activation above about 40%
Neddyl block: inhibitors of cullin neddylation, primary screen, biochemical, TR-FRET, uHTS, NAE and Ubc12 | actives 0.58% (n = 360,000) | NEDD8-conjugating enzyme Ubc12 (Homo sapiens) + NEDD8-activating enzyme E1 regulatory … | AID 651699, 2012 | inhibition, % at 25 µM; in the data active means inhibition above about 36%
Target sequence (P61081 whole entry, looked up): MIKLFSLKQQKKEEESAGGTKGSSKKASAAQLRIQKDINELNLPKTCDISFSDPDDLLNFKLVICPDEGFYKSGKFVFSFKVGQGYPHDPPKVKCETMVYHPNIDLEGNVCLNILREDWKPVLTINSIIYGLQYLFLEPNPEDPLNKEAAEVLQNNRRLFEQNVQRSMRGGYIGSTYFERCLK
Target sequence (Q13564 whole entry, looked up): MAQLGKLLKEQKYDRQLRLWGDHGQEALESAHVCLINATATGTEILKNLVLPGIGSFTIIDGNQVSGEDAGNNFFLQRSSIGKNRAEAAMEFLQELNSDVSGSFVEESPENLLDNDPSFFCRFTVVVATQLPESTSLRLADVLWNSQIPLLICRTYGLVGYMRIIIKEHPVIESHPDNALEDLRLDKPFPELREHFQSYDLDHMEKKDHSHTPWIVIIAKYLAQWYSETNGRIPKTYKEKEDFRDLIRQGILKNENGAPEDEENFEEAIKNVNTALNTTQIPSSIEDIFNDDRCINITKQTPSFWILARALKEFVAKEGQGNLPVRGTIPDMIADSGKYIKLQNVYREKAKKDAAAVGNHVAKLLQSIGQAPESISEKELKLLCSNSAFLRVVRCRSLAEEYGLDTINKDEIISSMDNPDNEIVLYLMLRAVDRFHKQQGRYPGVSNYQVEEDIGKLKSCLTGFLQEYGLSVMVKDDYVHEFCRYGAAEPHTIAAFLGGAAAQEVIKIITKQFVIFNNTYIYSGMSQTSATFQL
NadD block: inhibitors of S. aureus NadD, primary screen, biochemical, colorimetric, uHTS. Nicotinate-nucleotide adenylyltransferase NadD (Staphylococcus aureus N315). purified NadD enzyme, colorimetric absorbance read-out. inhibition, % at 20 µM. actives 0.78% (n = 360,000). AID 602399, 2012; in the data active means inhibition above about 26%
Numbers without * were called inactive; · = no result given.

SMILES	GC-B act	NPR1 activator	Neddyl block	NadD block
O=C1NC(=O)C(=Cc2ccc(Sc3ccccc3)o2)C(=O)N1	49.0*	51.3*	12.7	15.6
O=C1NC(=S)N(C2CC2)C(=O)/C1=C/c1ccc2c(c1)CCN2CCCCl	-8.6	-1.4	-19.0	17.8
CCN1C(=O)/C(=C/c2ccc3c(c2)CCN3CCCCl)C(=O)NC1=S	-3.7	-7.3	-7.6	31.2*
CC1Oc2cc3c(-c4c(O)cc(O)c5c(O)c6c(cc45)OC(C)C(C)C6=O)c(O)cc(O)c3c(O)c2C(=O)C1C (stereo not given)	·	·	3.7	36.5*
CCOC(=O)c1c(N)n(Cc2ccc(OC)cc2)c2nc3ccccc3nc12	44.1*	46.0*	·	·
O=C(CN1C(=O)[C@@H](Cc2ccc(O)cc2)N=C(c2ccccc2)c2ccccc21)NC1CCCCC1	-7.8	-7.9	·	·
O=C1NC(=O)N(CCc2ccc(F)cc2)C(=O)/C1=C\C=C\c1ccccc1	-7.1	-10.2	1.2	36.0*
O=C(NC(CCC(O)CO)P(=O)(Oc1ccccc1)Oc1ccccc1)OCc1ccccc1 (stereo not given)	-4.8	-9.4	·	·
CC1=Nc2ccccc2/C1=C/c1c(O)[nH]c(=O)[nH]c1=O	-2.6	3.5	3.0	-3.1
COCCCn1c(N)c(C(=O)OCCOC)c2nc3ccccc3nc21	1.3	-0.7	·	-4.5
C=CCN1C(=O)NC(=O)/C(=C/C=C/c2ccccc2)C1=O	3.5	23.9	-9.2	5.2
COC(=O)c1c(N)n(Cc2ccc(OC)cc2)c2nc3ccccc3nc12	43.0*	47.9*	·	3.9
Cc1ccc(-c2cc(-c3ccc(C)cc3)[n+](-c3ccc(C(=O)O)cc3)c(-c3ccc(C)cc3)c2)cc1	1.2	-0.9	35.9*	6.8
CC(C)C[C@H]1N=C(c2ccccc2)c2ccccc2N(CC(=O)NC(C)(C)C)C1=O	-17.4	-19.9	·	·
C[N+]1=C(N)NC2=C3CCCCC3ONC2C1 (stereo not given)	-3.9	-0.7	·	·
CCOC(=O)c1c(N)n(CCCOC(=O)c2ccco2)c2nc3ccccc3nc12	-1.6	-0.3	·	6.8
CN1C(=O)C(=Cc2ccc(Sc3ccccc3)o2)C(=O)N(C)C1=O	26.9	46.3*	3.1	12.3
Cc1ccccc1-n1c(O)c(/C=N/Nc2nc3c(c(=O)n(C)c(=O)n3C)n2C)c(=O)[nH]c1=S	5.8	-4.1	5.0	2.2
CN1C(=O)C(=Cc2ccc(Sc3ccccc3)o2)C(=O)N(C)C1=S	-1.6	6.4	-16.7	3.0
COc1cc(/C=C/c2nc3ccccc3c(=O)n2-c2ccc(O)cc2)ccc1O	35.4*	12.6	-2.7	0.9
CN1/C(=C\C=C2C(=O)NC(=O)NC2=O)C(C)(C)c2ccccc21	0.0	-0.8	-142.5	5.1
COC(=O)C1=C[C@H]([C@@H](C)[C@H](OC)c2ccccc2Br)[C@@H]2[C@H]1c1ccccc1N2C	6.6	-3.9	·	·
Cn1c(=O)c2c(nc(N/N=C/c3c(O)n(C4CCCCC4)c(=S)[nH]c3=O)n2C)n(C)c1=O	-0.7	-7.8	42.3*	1.7
O=c1[nH]c(O)c(/C=C2/C=CC(c3cc(Cl)ccc3Cl)=N2)c(=O)[nH]1	-15.3	-18.4	3.6	63.6*
O=C1NC(=O)N(c2ccc(Cl)cc2)C(=O)/C1=C\c1ccc(Sc2nc3ccccc3[nH]2)o1	-2.4	-12.1	-5.9	55.5*
SMILES	GC-B act	NPR1 activator	Neddyl block	NadD block
CCCCCCCCn1sccc1=O	13.5	49.2*	1.9	8.5
O=C1NC(=S)N(c2ccc(F)cc2)C(=O)/C1=C\c1ccoc1	·	·	9.4	31.6*
CCN1/C(=C/C=C/C2=[N+](CC)c3ccccc3C2(C)C)C(C)(C)c2ccccc21	42.7*	18.8	-37.1	1.2
COC1C(O)C(C)OC(OC2C(Oc3cccc4c(O)c5c(=O)oc6ccc(C)c7c(=O)oc(c34)c5c67)OC(C)C(O)C2O)C1O (stereo not given)	2.1	6.9	40.5*	1.0
CCCC(=O)N1c2ccc(Cl)cc2C(c2ccccc2)=NCC1C(=O)NC(C)(C)C (stereo not given)	-20.0	-20.2	·	·
COCCOC(=O)c1c(N)n(Cc2ccc(OC)cc2)c2nc3ccccc3nc12	46.9*	47.3*	·	2.3
Cc1ccc2c(C)c3ccc4ccccc4c3c[n+]2c1	-21.2	-17.9	64.2*	6.8
N#CC(C#N)=NNc1ccc(S(N)(=O)=O)cc1	1.4	-1.2	-62.1	41.0*
